{"source": "PubChem BioAssay (EPA / NIEHS)", "key": {"[1]": {"molecular_target": "human Vasopressin 1A Receptor (V1A), AVPR1A (gene 552) (UniProt P37288)", "sequence (P37288 whole entry, looked up)": "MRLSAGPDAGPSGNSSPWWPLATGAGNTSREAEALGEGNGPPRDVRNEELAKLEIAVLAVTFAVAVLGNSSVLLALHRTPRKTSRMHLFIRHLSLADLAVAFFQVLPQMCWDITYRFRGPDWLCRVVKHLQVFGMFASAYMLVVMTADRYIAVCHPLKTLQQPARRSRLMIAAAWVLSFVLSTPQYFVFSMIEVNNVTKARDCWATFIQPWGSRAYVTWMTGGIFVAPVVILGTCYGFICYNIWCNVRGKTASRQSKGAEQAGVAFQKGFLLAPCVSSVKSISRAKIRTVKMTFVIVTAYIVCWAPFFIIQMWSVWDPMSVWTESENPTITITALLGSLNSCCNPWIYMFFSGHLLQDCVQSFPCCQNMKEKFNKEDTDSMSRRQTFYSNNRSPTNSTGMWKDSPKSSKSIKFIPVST", "assay": "NVS_GPCR_hV1A: NovaScreen (NVS) G Protein-Coupled Receptor Assay for human Vasopressin 1A Receptor (V1A) (AID 2283284)", "outline": "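Single-concentration duplicate screen at 25 uM, with concentration-response follow-up (top 50 uM) for actives. The assay measured displacement of a radioligand from human platelet-derived receptor after 1.5 h, detected by filtration and scintillation counting.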"}, "[2]": {"molecular_target": "human Opioid Receptor Delta 1 (Opiate D1), OPRD1 (gene 4985) (UniProt P41143)", "sequence (P41143 whole entry, looked up)": "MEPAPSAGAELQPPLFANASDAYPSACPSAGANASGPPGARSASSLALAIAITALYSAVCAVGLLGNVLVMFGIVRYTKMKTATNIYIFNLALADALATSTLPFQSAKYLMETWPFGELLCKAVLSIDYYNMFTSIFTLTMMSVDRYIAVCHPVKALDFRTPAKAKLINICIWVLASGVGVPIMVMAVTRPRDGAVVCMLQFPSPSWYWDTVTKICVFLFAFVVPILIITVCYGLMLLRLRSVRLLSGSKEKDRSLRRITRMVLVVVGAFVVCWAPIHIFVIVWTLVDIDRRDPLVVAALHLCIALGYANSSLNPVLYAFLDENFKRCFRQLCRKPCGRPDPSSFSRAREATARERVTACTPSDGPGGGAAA", "assay": "NVS_GPCR_hOpiate_D1: NovaScreen (NVS) G Protein-Coupled Receptor Assay for human Opioid Receptor Delta 1 (Opiate D1) (AID 2283280)", "outline": "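Membrane preparations from CHO cells bearing the human receptor were incubated 1 h with test chemical, and bound radioligand was counted after filtration. Actives from 25 uM duplicate screening were retested in concentration-response.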"}, "[3]": {"molecular_target": "human Purinergic Receptor P2Y, P2RY1 (gene 5028) (UniProt P47900)", "sequence (P47900 whole entry, looked up)": "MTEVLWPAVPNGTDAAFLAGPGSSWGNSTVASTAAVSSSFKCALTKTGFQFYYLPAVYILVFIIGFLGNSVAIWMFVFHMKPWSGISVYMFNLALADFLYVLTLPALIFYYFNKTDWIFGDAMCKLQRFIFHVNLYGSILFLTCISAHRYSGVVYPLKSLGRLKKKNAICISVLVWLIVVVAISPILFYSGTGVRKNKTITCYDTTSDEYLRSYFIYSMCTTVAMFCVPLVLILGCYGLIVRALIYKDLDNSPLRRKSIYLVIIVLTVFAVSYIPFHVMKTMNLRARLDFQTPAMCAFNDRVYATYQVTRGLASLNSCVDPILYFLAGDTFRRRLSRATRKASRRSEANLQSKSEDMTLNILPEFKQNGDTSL", "assay": "NVS_GPCR_hPY2: NovaScreen (NVS) G Protein-Coupled Receptor Assay for human Purinergic Receptor P2Y (AID 2283281)", "outline": "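Filtration scintillation readout of radioligand displacement on U937 extract, measured 1 h post-dosing. Single 25 uM duplicate screen, then singleton concentration series to 50 uM for chemicals passing threshold; DMSO as baseline.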"}, "[4]": {"molecular_target": "human Thromboxane A2 Receptor (TXA2), TBXA2R (gene 6915) (UniProt P21731)", "sequence (P21731 whole entry, looked up)": "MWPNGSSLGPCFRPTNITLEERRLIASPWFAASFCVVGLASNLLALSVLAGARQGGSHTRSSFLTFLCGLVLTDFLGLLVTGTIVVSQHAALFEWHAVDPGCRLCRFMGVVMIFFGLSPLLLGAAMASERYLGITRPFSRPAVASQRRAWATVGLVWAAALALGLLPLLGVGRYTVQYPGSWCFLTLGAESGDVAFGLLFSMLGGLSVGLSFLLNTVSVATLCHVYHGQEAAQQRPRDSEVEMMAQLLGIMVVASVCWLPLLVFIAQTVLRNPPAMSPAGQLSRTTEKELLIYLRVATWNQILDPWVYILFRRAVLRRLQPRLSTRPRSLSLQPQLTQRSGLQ", "assay": "NVS_GPCR_hTXA2: NovaScreen (NVS) G Protein-Coupled Receptor Assay for human Thromboxane A2 Receptor (TXA2) (AID 2283282)", "outline": "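Biochem binding, human platelets, cell-free; competitive radioligand displacement; 1 h; filter radiodetection. 25 uM duplicate primary, conc. series secondary; DMSO neg. ctrl.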"}, "[5]": {"molecular_target": "human Neurokinin, NK2 Receptor, TACR2 (gene 6865) (UniProt P21452)", "sequence (P21452 whole entry, looked up)": "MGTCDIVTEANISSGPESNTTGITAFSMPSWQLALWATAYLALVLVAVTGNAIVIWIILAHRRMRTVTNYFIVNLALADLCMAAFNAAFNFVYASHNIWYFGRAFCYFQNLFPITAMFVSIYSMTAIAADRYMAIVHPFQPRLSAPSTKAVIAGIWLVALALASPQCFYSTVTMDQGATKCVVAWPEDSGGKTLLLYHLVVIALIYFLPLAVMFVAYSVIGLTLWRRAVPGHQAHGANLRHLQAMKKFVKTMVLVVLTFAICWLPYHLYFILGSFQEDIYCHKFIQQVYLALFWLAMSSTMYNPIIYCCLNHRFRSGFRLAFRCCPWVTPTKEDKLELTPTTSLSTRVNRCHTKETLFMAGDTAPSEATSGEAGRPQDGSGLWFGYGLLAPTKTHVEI", "assay": "NVS_GPCR_hNK2: NovaScreen (NVS) G Protein-Coupled Receptor Assay for human Neurokinin, NK2 Receptor (AID 2283278)", "outline": "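Cell-free radioligand binding using receptor protein extracted from CHO cells; readings taken 4 hours after chemical dosing by filter-based scintillation counting. Primary screen ran single concentration (25 uM) in duplicate; actives followed up in concentration series, loss-of-signal versus DMSO baseline.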"}, "[6]": {"molecular_target": "mouse Cholecystokinin, CCK1 Receptor (CCKA), Cckar (gene 12425) (UniProt O08786)", "sequence (O08786 whole entry, looked up)": "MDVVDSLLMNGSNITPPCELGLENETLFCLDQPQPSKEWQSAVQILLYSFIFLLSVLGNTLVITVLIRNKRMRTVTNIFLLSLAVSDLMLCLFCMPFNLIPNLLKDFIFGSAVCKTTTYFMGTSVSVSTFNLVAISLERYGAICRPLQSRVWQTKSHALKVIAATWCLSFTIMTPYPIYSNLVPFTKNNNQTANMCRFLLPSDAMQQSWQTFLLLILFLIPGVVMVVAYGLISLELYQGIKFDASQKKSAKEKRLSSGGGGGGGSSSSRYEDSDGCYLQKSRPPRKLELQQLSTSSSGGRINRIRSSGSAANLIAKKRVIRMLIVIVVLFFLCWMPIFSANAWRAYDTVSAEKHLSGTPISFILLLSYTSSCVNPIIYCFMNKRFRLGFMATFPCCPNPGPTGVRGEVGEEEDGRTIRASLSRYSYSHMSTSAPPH", "assay": "NVS_GPCR_mCCKAPeripheral: NovaScreen (NVS) G Protein-Coupled Receptor Assay for mouse Cholecystokinin, CCK1 Receptor (CCKA) (AID 2283285)", "description": "NVS_GPCR_mCCKAPeripheral is a biochemical, single-readout assay that uses extracted gene-proteins from Mouse pancreatic membranes in a tissue-based cell-free assay. Measurements were taken 2 hours after chemical dosing in a 96-well plate.NVS_GPCR_mCCKAPeripheral is one of one assay component(s) measured or calculated from the NVS_GPCR_mCCKAPeripheral assay. It is designed to make measurements of radioligand binding, a form of binding reporter, as detected with scintillation counting signals by Filter-based radiodetection technology.Data from the assay component NVS_GPCR_mCCKAPeripheral was analyzed into 1 assay endpoint. This assay endpoint, NVS_GPCR_mCCKAPeripheral, was analyzed in the positive analysis fitting direction relative to DMSO as the negative control and baseline of activity. Using a type of binding reporter, loss-of-signal activity can be used to understand changes in the binding as they relate to the gene Cckar. Furthermore, this assay endpoint can be referred to as a primary readout, because the performed assay has only produced 1 assay endpoint. To generalize the intended target to other relatable targets, this assay endpoint is annotated to the gpcr intended target family, where the subfamily is rhodopsin-like receptor.\nBinding assays used specific radioligands (tritiated, iodinated) with non-radioactive competitive displacement ligands in agonist or antagonist protocols (as indicated) and various reference compounds and inhibitors to titrate specific binding to receptors and transporters. Most enzyme assays (CYPs, kinases, phosphatases, proteases, HDACs) used recombinant protein and specific substrates (fluorescence mostly, some colorimetric and radioactive) and inhibitors, followed by a biochemical separation of substrate and product. All assays for the biochemical HTS were initially run in duplicate at a single concentration (10 uM for CYP450 assays and 25 uM for all others). Assay-chemical combinations meeting a pre-defined threshold (e.g., 30% inhibition and other criteria defined below) were then run in singleton concentration-response format with maximum concentration of 20 uM for CYPs and 50 uM for all others. Each assay was run with positive and negative controls, and concurrent controls on every plate. The follow-up (secondary) screen tested active chemical-pairs in concentration series, as well as a few additional assays not tested in the primary screen, some selected negative inactives, and several cases re-run in the concentration series for confirmatory purposes."}, "[7]": {"molecular_target": "human Neurotensin Receptor (NTS), NTSR1 (gene 4923) (UniProt P30989)", "sequence (P30989 whole entry, looked up)": "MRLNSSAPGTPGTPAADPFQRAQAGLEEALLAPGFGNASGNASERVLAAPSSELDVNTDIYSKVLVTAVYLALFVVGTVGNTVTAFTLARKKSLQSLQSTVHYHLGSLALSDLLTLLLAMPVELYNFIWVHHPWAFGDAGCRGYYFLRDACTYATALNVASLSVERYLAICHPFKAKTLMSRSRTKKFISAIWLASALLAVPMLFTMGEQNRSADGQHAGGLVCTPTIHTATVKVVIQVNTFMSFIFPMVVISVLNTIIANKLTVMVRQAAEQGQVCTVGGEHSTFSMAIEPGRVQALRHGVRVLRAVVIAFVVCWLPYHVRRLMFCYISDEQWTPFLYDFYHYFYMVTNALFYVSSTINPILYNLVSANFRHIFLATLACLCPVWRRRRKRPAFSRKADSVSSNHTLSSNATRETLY", "assay": "NVS_GPCR_hNTS: NovaScreen (NVS) G Protein-Coupled Receptor Assay for human Neurotensin Receptor (NTS) (AID 2283279)", "outline": "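Compounds competed with a radiolabelled ligand for binding to CHO-derived human neurotensin receptor; bound signal counted after filtration, 1 h. Screened first at a single concentration of 25 uM in duplicate, then concentration series to 50 uM maximum for actives.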"}, "[8]": {"molecular_target": "Neuropeptide Y receptor type 2 (Homo sapiens) (UniProt P49146)", "sequence (P49146 whole entry, looked up)": "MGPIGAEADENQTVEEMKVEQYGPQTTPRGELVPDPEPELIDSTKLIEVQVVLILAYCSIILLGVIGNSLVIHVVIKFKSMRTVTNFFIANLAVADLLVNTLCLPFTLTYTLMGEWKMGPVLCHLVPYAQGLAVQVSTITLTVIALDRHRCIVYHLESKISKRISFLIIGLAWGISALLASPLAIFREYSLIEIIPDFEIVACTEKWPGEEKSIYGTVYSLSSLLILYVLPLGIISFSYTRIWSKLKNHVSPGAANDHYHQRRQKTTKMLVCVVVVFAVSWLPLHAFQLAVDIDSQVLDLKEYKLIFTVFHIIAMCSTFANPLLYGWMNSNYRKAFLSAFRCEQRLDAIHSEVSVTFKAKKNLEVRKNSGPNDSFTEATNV", "assay": "NVS_GPCR_hNPY2: NovaScreen (NVS) G Protein-Coupled Receptor Assay for human Neuropeptide Receptor Y2 (NPY2) (AID 2283277)", "outline": "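Chemicals were first tested in duplicate at 25 uM, then actives in singleton concentration series to 50 uM. Tracer binding to SK-N-MC-derived protein measured cell-free after 1 h via filter scintillation; signal loss relative to DMSO.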"}, "[9]": {"molecular_target": "human Neuropeptide Receptor Y1 (NPY1), NPY1R (gene 4886) (UniProt P25929)", "sequence (P25929 whole entry, looked up)": "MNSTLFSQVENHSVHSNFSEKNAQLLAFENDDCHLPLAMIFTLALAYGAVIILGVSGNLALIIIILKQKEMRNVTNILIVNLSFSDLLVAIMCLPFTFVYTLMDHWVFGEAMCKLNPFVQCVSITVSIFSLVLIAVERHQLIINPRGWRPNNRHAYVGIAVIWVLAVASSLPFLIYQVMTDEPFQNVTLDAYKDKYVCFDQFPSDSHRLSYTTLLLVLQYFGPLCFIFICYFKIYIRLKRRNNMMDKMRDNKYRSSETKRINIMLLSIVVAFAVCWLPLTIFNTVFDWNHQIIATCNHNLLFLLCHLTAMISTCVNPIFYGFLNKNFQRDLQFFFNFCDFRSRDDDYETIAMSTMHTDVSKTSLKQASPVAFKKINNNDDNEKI", "assay": "NVS_GPCR_hNPY1: NovaScreen (NVS) G Protein-Coupled Receptor Assay for human Neuropeptide Receptor Y1 (NPY1) (AID 2283276)", "outline": "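Displacement of specific radioligand from NPY1 receptor of SK-N-MC origin, read by filtration and scintillation after 1 h. Compounds first tested at 25 uM in duplicate, then actives in concentration series; signal loss relative to DMSO.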"}, "[10]": {"molecular_target": "human Orphanin, Opioid Related Nociceptin Receptor 1 (ORL1), OPRL1 (gene 4987) (UniProt P41146)", "sequence (P41146 whole entry, looked up)": "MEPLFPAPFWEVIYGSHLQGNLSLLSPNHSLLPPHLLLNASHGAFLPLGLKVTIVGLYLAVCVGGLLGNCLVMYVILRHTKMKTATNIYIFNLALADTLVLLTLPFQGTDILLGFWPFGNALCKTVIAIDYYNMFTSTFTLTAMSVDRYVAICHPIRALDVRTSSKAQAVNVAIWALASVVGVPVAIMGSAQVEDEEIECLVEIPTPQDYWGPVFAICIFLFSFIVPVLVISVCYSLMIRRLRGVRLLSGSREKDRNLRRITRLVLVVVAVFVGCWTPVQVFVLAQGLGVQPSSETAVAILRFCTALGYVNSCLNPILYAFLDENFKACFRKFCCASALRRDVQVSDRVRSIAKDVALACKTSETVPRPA", "assay": "NVS_GPCR_hORL1: NovaScreen (NVS) G Protein-Coupled Receptor Assay for human Orphanin, Opioid Related Nociceptin Receptor 1 (ORL1) (AID 2283283)", "outline": "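Cell-free binding using HEK293-derived receptor protein: radioligand displacement measured by filter scintillation 1 hour after dosing. Primary testing at 25 uM in duplicate, followed by singleton concentration series up to 50 uM; DMSO served as negative control.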"}}, "note": "Records with an inconclusive call do not appear. Active and inactive are the calls of the source. Rule for the calls: active = hit-call score of the fitted dose curve at least 0.9, where 1 is the maximum; inconclusive = response in the unintended direction; inactive = score below 0.9.", "data": [{"smiles": "N#Cc1ccc(N(CC(N)=O)CC(F)(F)F)cc1C(F)(F)F", "values": [{"measurement": "outcome", "setting": "[1]", "value": "inactive"}]}, {"smiles": "O=C(O)C(F)(F)C(F)(F)C(F)(F)C(F)(F)C(F)(F)C(F)(F)C(F)(F)C(F)(F)C(F)(F)F", "values": [{"measurement": "AC50", "setting": "[2]", "value": "16.4 µM (active)"}, {"measurement": "outcome", "setting": "[3]", "value": "inactive"}, {"measurement": "AC50", "setting": "[4]", "value": "25 µM (active)"}]}, {"smiles": "Cc1ccc(O)c(C)c1", "values": [{"measurement": "AC50", "setting": "[1]", "value": "0.12 µM (active)"}]}, {"smiles": "O=C(O)C(F)(F)C(F)(F)C(F)(F)C(F)(F)C(F)(F)C(F)(F)C(F)(F)C(F)(F)F", "values": [{"measurement": "AC50", "setting": "[4]", "value": "6.2 µM (active)"}]}, {"smiles": "CC(C)(c1ccccc1)c1ccc(O)cc1", "values": [{"measurement": "AC50", "setting": "[5]", "value": "25 µM (active)"}, {"measurement": "AC50", "setting": "[6]", "value": "18.2 µM (active)"}]}, {"smiles": "CC(C)(O)C(=O)Nc1ccc([N+](=O)[O-])c(C(F)(F)F)c1", "values": [{"measurement": "outcome", "setting": "[3]", "value": "inactive"}]}, {"smiles": "C[C@]12CCC(=O)C=C1CC[C@@H]1[C@@H]2CC[C@@]2(C)[C@H]1CC[C@]2(C)O", "values": [{"measurement": "outcome", "setting": "[2]", "value": "inactive"}]}, {"smiles": "Cc1cc2c3c(c1)C(c1ccccc1)=N[C@@H](NC(=O)c1ccncc1)C(=O)N3CC2", "values": [{"measurement": "outcome", "setting": "[5]", "value": "inactive"}, {"measurement": "outcome", "setting": "[7]", "value": "inactive"}, {"measurement": "outcome", "setting": "[4]", "value": "inactive"}, {"measurement": "AC50", "setting": "[6]", "value": "19.9 µM (active)"}]}, {"smiles": "O=S(=O)(O)C(F)(F)C(F)(F)C(F)(F)C(F)(F)C(F)(F)C(F)(F)F", "values": [{"measurement": "outcome", "setting": "[8]", "value": "inactive"}, {"measurement": "AC50", "setting": "[4]", "value": "14.5 µM (active)"}]}, {"smiles": "CCCCCCCCCC[N+](C)(C)CCCCCCCCCC", "values": [{"measurement": "AC50", "setting": "[9]", "value": "7.12 µM (active)"}, {"measurement": "AC50", "setting": "[8]", "value": "11.6 µM (active)"}, {"measurement": "AC50", "setting": "[5]", "value": "2.98 µM (active)"}, {"measurement": "AC50", "setting": "[7]", "value": "4.36 µM (active)"}, {"measurement": "AC50", "setting": "[2]", "value": "4.31 µM (active)"}, {"measurement": "AC50", "setting": "[4]", "value": "14.3 µM (active)"}, {"measurement": "AC50", "setting": "[10]", "value": "7.48 µM (active)"}, {"measurement": "AC50", "setting": "[6]", "value": "6.6 µM (active)"}]}, {"smiles": "Oc1c(Cl)c(Cl)c(Cl)c(Cl)c1Cl", "values": [{"measurement": "outcome", "setting": "[5]", "value": "inactive"}, {"measurement": "outcome", "setting": "[3]", "value": "inactive"}, {"measurement": "outcome", "setting": "[1]", "value": "inactive"}]}, {"smiles": "CCC(C)(c1ccc(O)cc1)c1ccc(O)cc1", "values": [{"measurement": "outcome", "setting": "[5]", "value": "inactive"}, {"measurement": "AC50", "setting": "[2]", "value": "13.2 µM (active)"}]}, {"smiles": "O=C(NC(=O)c1c(F)cccc1F)Nc1cc(Cl)c(OC(F)(F)C(F)F)c(Cl)c1", "values": [{"measurement": "outcome", "setting": "[4]", "value": "inactive"}]}, {"smiles": "CCC(C)(CC)c1cc(NC(=O)c2c(OC)cccc2OC)on1", "values": [{"measurement": "AC50", "setting": "[4]", "value": "1.03 µM (active)"}]}, {"smiles": "CCCCCCCCCc1ccc(O)cc1", "values": [{"measurement": "outcome", "setting": "[3]", "value": "inactive"}]}, {"smiles": "CCOC(=O)C(O)(c1ccc(Cl)cc1)c1ccc(Cl)cc1", "values": [{"measurement": "outcome", "setting": "[4]", "value": "inactive"}, {"measurement": "AC50", "setting": "[6]", "value": "11.7 µM (active)"}]}, {"smiles": "Oc1ccc(C(c2ccc(O)cc2)(C(F)(F)F)C(F)(F)F)cc1", "values": [{"measurement": "AC50", "setting": "[2]", "value": "11.4 µM (active)"}, {"measurement": "AC50", "setting": "[10]", "value": "25 µM (active)"}]}, {"smiles": "CCOP(=S)(OCC)SCSC(C)(C)C", "values": [{"measurement": "outcome", "setting": "[3]", "value": "inactive"}]}]}
